# PubChem BioAssay (NCI)
# Compounds without any hit were thinned out: in the full panel of roughly 83,000, 20% have a hit.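 48-hour exposure, single concentration, 96-well plates; percent growth endpoint where 0 means no net growth. Active: below 10.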 A number with no mark means an inactive call. Calls of active or inactive are those of the source.
# Test system: CCRF-CEM leukemia
# Assay: NCI-60 one-dose screen, 48 h (100 = growth as untreated, 0 = no growth, -100 = all killed)
# Settings: 10 µM
row,SMILES,growth
1,CC(C)(CNC1CCCCC1)OC(=O)c1ccccc1,84.7%
2,COC(=O)c1ccc2[nH]c(O)c(C(=Nc3ccc(N(C)C(=O)CN4CCN(C)CC4)cc3)c3ccc4c(c3)OCO4)c2c1,4.01% (active)
3,O=C(/C=C\c1ccc(NCc2ccc(C(=O)O)cc2)cc1)CCl,-8.72% (active)
4,CCCCCCC(C)N(CC(C)(C)O)C(=O)c1ccc([N+](=O)[O-])cc1 (configuration not stated),74.8%
5,C=CN(C)S(C)(=O)=O,16.9%
6,CCOC(=O)NC1=NCC(C)(C)S1,98.4%
7,Cc1ccc2c(c1)C(=O)CCS2,109%
8,S=C(N/N=C/c1cc(Cl)cc(Cl)c1)NC12CC3CC(CC(C3)C1)C2,50.8%
9,O=C(Nc1ccc(Cl)c(Cl)c1)O/N=C\c1c(Cl)ccc([N+](=O)[O-])c1Cl,-19.3% (active)
10,O=C(/C=C/c1ccc(Cl)cc1)c1ccc(Cl)cc1,66.9%
11,O=C(Nc1cccc(Cn2c(=O)[nH]c3ccc(Oc4ncccn4)cc3c2=O)c1)c1cccc(F)c1,75.7%
12,CC(=O)c1ccc2c(c1)c1ccccc1n2C,70.6%
13,CCC(C)CC(N)O (configuration not stated),115%
14,COc1cc2ncnc(-n3ncc4cc(NC(=O)Nc5ccccc5)ccc43)c2cc1OC,22.9%
15,O=C(O)CS(=O)c1ccc(Cl)cc1 (configuration not stated),98.5%
16,O=C1C(=O)c2ccccc2C(O)=C1CCCc1ccc(Oc2ccccc2)cc1,32.1%
17,O=C1C(Br)=CC2C1C1C3CCC3C2(Br)C12OCCO2 (configuration not stated),-3.12% (active)
